Rows were chosen to be rich in hits. Some 3.5% of all compounds tested hit in one or more screens of this group.
TROY signal inh: TROY signaling inhibition; Q293 LMP1-TROYcd NF-kB luciferase reporter, 4 h; inhibition, % at 10 µM; 360,000 tested, 0.98% active; AID 1347056;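 active means compounds whose plate-normalised and pattern-corrected inhibition of the luciferase reporter signal at the single screening dose is 50% or more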
Platelet DG rel: platelet dense granule release activity; human platelet-rich plasma, SFLLRN dense granule ATP release, luminescence; inhibition, %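 (compounds screened at 7.5 µM in platelet-rich plasma)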; 300,000 tested, 0.22% active; AID 1663;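 active means mean replicate score, as percent of positive control, at or above 50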
TRAIL sens C8: caspase-8 TRAIL sensitization. NB7+C8 cells + TRAIL, ATPlite viability luminescence. inhibition (viability loss, TRAIL sensitization), % at 10 µM. 360,000 tested, 1% active. AID 624354;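 active means compounds causing at least 50% loss of cell viability in the single-dose screen, relative to plate controls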
PPC-1+TRAIL kill: kills PPC-1 cancer cells in the presence of TRAIL; PPC-1 cells + TRAIL, ATPLite viability luminescence; cell killing (% activity), % at 4 µM or 5 µM; 220,000 tested, 0.41% active;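 active means cell killing above 50% in the first pass at 4 µM, then a duplicate retest at 5 µM averaging 50% or more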;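 further: plate controls were cells with TRAIL plus DMSO for no effect and medium-only wells lacking cells for full effect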
TWEAK Fn14 block: inhibitors of TWEAK-Fn14 interaction signaling; TWEAK-stimulated Fn14 reporter cells, luciferase luminescence, 8 h; 360,000 tested, 2% active; inhibition, % at 10 µM; in the data active means inhibition above about 50%
HSP90 inh: inhibitors of HSP90 luciferase refolding in rabbit reticulocyte lysate. luciferase refolding luminescence, 3 h. inhibition, % at 5.6 µM. 290,000 tested, 0.91% active;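 active means inhibition above the screen-wide mean plus 3 SD, computed separately per campaign, cut at about 16% in these data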;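 further: 0% = DMSO wells and 100% = 60 µM geldanamycin wells; inhibitors lower the luminescence because luciferase stays unfolded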
PPC1 cytotox: PPC-1 cell cytotoxicity | shares compounds with PPC-1+TRAIL kill | PPC-1 viability, ATPlite luminescence, overnight | cytotoxicity, % at 5 µM | 1,200 tested, 50% active | AID 1447;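 active means reconfirmed compounds whose average cytotoxicity reaches 50% or more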;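 further: 0% = DMSO-treated cells and 100% = wells holding medium but no cells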
Starred values were filed as active, the others as inactive; x = no result shown.

SMILES | TROY signal inh | Platelet DG rel | TRAIL sens C8 | PPC-1+TRAIL kill | TWEAK Fn14 block | HSP90 inh | PPC1 cytotox
CC(=O)OCC1OC(COC(C)=O)(c2ccc(C)cc2)C(OC(C)=O)C1OC(C)=O (stereo not drawn) | -3.8 | x | -7.2 | x | -3.4 | x | x
Cc1ccc2nc(-c3ccc(NC(=O)COC(=O)c4cncc(Br)c4)cc3)sc2c1 | 26.1 | 0.9 | 70.3* | 50.2* | 46.8 | 0.1 | 48.9
O=C(Nc1nc2ccccc2[nH]1)c1cc2ccccc2o1 | 5.5 | 2.9 | 66.4* | 67.5* | 26.0 | 6.4 | 68.7*
CC(=O)N1c2ccc(S(=O)(=O)N(C)CC(=O)NC(C)c3ccccc3)cc2CC1C (stereo not drawn) | -4.1 | 3.7 | -25.1 | x | -10.9 | -5.0 | x
Cc1cccc(S(=O)(=O)N(C)C[C@H]2OCc3cnnn3CCCC(=O)N([C@H](C)CO)C[C@H]2C)c1 | 12.3 | x | 1.3 | x | 2.1 | x | x
O=C(Nc1cccc(-c2ccc(N3CCOCC3)nn2)c1)c1ccc(Cl)cc1 | -51.1 | 12.0 | 18.5 | x | -14.4 | x | x
Cc1ccc(S(=O)(=O)N2C[C@H]3C(=O)C[C@@H](c4ccc(Cl)cc4)N(S(=O)(=O)c4ccccc4C)[C@H]3C[C@H]2c2cccc(Cl)c2)cc1 | 2.4 | x | -0.2 | x | -7.2 | x | x
O=C1C(c2cc(=O)c3ccccc3[nH]2)=C(O)c2ccccc21 | -30.3 | 9.8 | 69.9* | 55.6* | 40.7 | 0.7 | 52.9*
COc1ccc(CNC(=O)C(c2ccncc2)N(C(=O)Cc2cccs2)c2ccccc2)cc1 (stereo not drawn) | -22.5 | x | -2.3 | 10.6 | -0.1 | 1.3 | x
CCC(CO)Oc1cc(NCc2ccccc2Cl)c2ncn(C(C)C)c2c1 (stereo not drawn) | -8.6 | x | 15.4 | x | -20.8 | x | x
O=C(O)C1CCCCC1C(=O)NCCc1ccccc1 (stereo not drawn) | 5.2 | -5.7 | -5.1 | 7.7 | 8.1 | 1.5 | 5.5
COc1cccc(/C=C/C(=O)Nc2ccc3c(c2)OCCO3)c1OC | 7.9 | -1.3 | 80.5* | 70.5* | -25.5 | 21.3* | 66.4*
COc1cc(CN2C[C@@H](CO)O[C@@H](n3cnc4c(N5CCN(c6ccccc6)CC5)ncnc43)C2)cc(OC)c1OC | 7.0 | x | 9.1 | x | -3.9 | x | x
Nc1ccc(/C=C/c2ccc3ncccc3c2)cc1 | -17.1 | 10.1 | 46.7 | 68.6* | 34.5 | 12.3 | 69.5*
CCCCS/C(N)=N/N=C/c1cc(C)ccc1O | -35.7 | -2.0 | -5.5 | 17.1 | -11.6 | -5.4 | x
CN(CC(=O)Nc1ccccc1Cl)C(=O)CSc1nnc(-c2ccco2)n1C | -6.4 | x | -7.6 | x | 11.8 | x | x
CNS(=O)(=O)c1cccc(C(=O)OCC(=O)Nc2ccc(-c3nc4ccc(C)cc4s3)cc2)c1 | -24.4 | 6.9 | 75.4* | 38.6 | 27.3 | 4.1 | 48.5
N/C(=N\OC(=O)c1ccc2c(c1)OCO2)c1cccnc1 | -17.3 | 15.5 | 82.4* | 74.2* | 28.7 | 2.0 | 73.6*
Cc1cccc(NC(=O)c2ccc(Cl)c(S(=O)(=O)N3CCCC3)c2)n1 | -14.1 | 5.1 | 2.6 | x | -12.2 | 1.2 | x
Cc1ccsc1C(=O)NN=C1CCCCCC1 | -30.8 | -14.7 | -7.8 | x | -8.4 | 5.9 | x
O=C(Nc1cccs1)Nc1nnc([C@@H]2C[C@H](O)[C@@H](CO)O2)s1 | 6.3 | x | 0.0 | x | 11.4 | x | x
COc1ccc(CCNC(=O)C(=O)NCC2OCCN2S(=O)(=O)c2ccc(Cl)cc2)cc1OC (stereo not drawn) | 13.9 | 5.2 | -5.7 | x | 13.1 | -2.7 | x
CCc1cc2c(=O)c(-c3nc(C)cs3)coc2cc1O | -63.0 | 6.1 | 11.3 | 2.6 | -18.5 | -0.3 | x
COc1cc(C(C)=O)ccc1OCC(=O)N(CCC1=CCCCC1)c1c(N)n(Cc2ccccc2)c(=O)[nH]c1=O | 6.9 | 28.5 | -2.0 | x | 10.1 | x | x
Cc1ccc(C2(C)NC(=O)N(CC(=O)NNC(=O)c3ccccc3F)C2=O)cc1 (stereo not drawn) | 11.4 | x | -16.6 | x | 0.6 | x | x
SMILES | TROY signal inh | Platelet DG rel | TRAIL sens C8 | PPC-1+TRAIL kill | TWEAK Fn14 block | HSP90 inh | PPC1 cytotox
CCOc1ccc(NC(=O)N(O)C2(C#N)CCCCC2)cc1 | -23.4 | x | 15.1 | x | -32.2 | x | x
COc1ccc(Sc2ccc(NC(=O)c3ccccc3Cl)cc2C#N)cc1 | 1.1 | 13.4 | 23.6 | -1.7 | 14.8 | -2.8 | x
CC(=O)c1ccccc1NCC(=O)Nc1ccc(C)cc1 | -35.2 | -2.2 | -4.3 | 9.5 | -29.7 | 1.4 | x
Cc1ccc(S(=O)(=O)N2CCOCC2)cc1C(=O)N1CCN(S(=O)(=O)c2ccccc2F)CC1 | 10.6 | x | -1.9 | x | -8.2 | x | x
Cc1cc(OCC(=O)Nc2sc3c(c2C#N)CC(C)(C)NC3(C)C)c(C(C)C)cc1Cl | 34.8 | 8.8 | 32.0 | x | -11.6 | 4.6 | x
O=C(/C=C/c1ccco1)NCCc1ccccc1 | 8.1 | -1.4 | 14.4 | 31.4 | -8.5 | 2.4 | x
O=C(Nc1ccc(Br)cc1F)c1ccc2nsnc2c1 | -35.4 | 7.4 | 4.3 | x | 1.9 | -1.8 | x
C/C(=N\NC(=O)c1ccccc1NC(=O)c1ccc(Cl)cc1)c1ccncc1 | 18.2 | 96.2* | 93.7* | 96.7* | 0.1 | 51.6* | 96.7*
Cc1ccc(Nc2nc(N)nc(CCl)n2)c(C)c1 | -27.0 | 0.2 | 95.7* | 92.0* | 35.8 | -0.1 | 91.9*
O=C(COc1ccc(S(=O)(=O)N2CCCCC2)cc1)Nc1ccccc1F | -16.3 | 0.0 | 0.0 | x | 5.8 | -5.1 | x
FC(F)(F)c1nc2ccccc2n2c(-c3ccc(Cl)cc3Cl)nnc12 | 10.5 | -4.0 | 11.7 | 5.2 | -1.8 | -1.2 | x
COc1cc2nc(Nc3ccc(C)c(C)c3)nc(N)c2cc1OC | -43.2 | 5.2 | 14.0 | x | -36.1 | -1.5 | x
Cc1nnc2sc(-c3ccccn3)nn12 | 12.9 | 3.3 | -7.6 | 12.2 | 5.7 | -1.5 | 3.2
COc1ccc(N(CC(=O)Nc2cc(Cl)ccc2C)S(=O)(=O)c2c(C)n[nH]c2C)cc1 | -3.9 | -6.5 | 32.7 | x | 7.8 | 2.3 | x
CC(=O)C1=CCC(c2ccc(Cl)c(Cl)c2)N(S(=O)(=O)c2ccc(C)cc2)C1 (stereo not drawn) | -14.7 | x | -0.8 | x | -24.6 | x | x
CC1=NN(C(N)=S)C(=O)C1N=Nc1ccc([N+](=O)[O-])cc1 (stereo not drawn) | -33.3 | 13.9 | -0.5 | x | -30.6 | 0.0 | x
Cn1nc(C(F)(F)F)c2cc(C(=O)O)sc21 | -4.8 | -3.0 | -1.9 | 2.4 | -22.3 | -0.5 | x
Cc1ccc2[nH]c(=O)c(CN(Cc3ccco3)S(=O)(=O)c3c(C)ccc4nsnc34)cc2c1 | -4.6 | 1.6 | 1.8 | 14.9 | 23.3 | 0.2 | x
Cc1nc2sc(-c3ccccc3)cc2c(=O)[nH]1 | 31.9 | 19.4 | 77.2* | 65.0* | 56.5* | 16.7* | 60.6*
O=C1CCC(C(=O)N(CCO)Cc2ccccc2)CN1CCc1cccc(F)c1 (stereo not drawn) | -4.8 | x | -27.5 | x | -7.2 | x | x
O=C1C(Cl)=C(Nc2ccc3cn[nH]c3c2)C(=O)c2ccccc21 | -95.2 | 15.3 | 72.2* | 75.7* | 1.2 | 6.9 | 69.3*
C=C1C(=O)[C@]23C[C@H]1CC[C@H]2[C@]1(C)[C@@H](OC(C)=O)CC[C@@](C)(C(=O)O)[C@H]1C[C@@H]3OC(C)=O | -14.6 | x | 21.4 | x | 45.9 | x | x
O=C(N1CCCCCC1)N1CCN(S(=O)(=O)c2cccc([N+](=O)[O-])c2)CC1 | 7.6 | -5.3 | -10.3 | x | 4.3 | 0.5 | x
CC1(C)CC2(OC2c2ccccc2[N+](=O)[O-])C(=O)c2ccccc21 (stereo not drawn) | -1.5 | x | -1.8 | x | -2.9 | x | x
CCOC(=O)c1ccc(S(=O)(=O)NNC(=O)c2cccc(N(C)C)c2)cc1 | -15.2 | 3.2 | 0.0 | 1.7 | -48.5 | -0.6 | x

High-throughput results (PubChem BioAssay)
